# Only some compounds are listed: those with a hit (about 3.1% of all), similar ones and a draw of the others.
# Tb PFK inh: T. brucei PFK enzyme inhibition. O15648. T. brucei PFK, ADP-Glo luminescence. Potency, µM (doses to about 57.5 µM), for the others: at the top dose activity, negative = inhibition, hits mostly inhibitors. actives 0.17% (n = 330,000). AID 485367;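 further: 0% = uninhibited 1x PFK enzyme wells and -100% = no-enzyme wells; nearly all actives have a fitted effect of over 60% in size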
# Target sequence (O15648 whole entry, looked up): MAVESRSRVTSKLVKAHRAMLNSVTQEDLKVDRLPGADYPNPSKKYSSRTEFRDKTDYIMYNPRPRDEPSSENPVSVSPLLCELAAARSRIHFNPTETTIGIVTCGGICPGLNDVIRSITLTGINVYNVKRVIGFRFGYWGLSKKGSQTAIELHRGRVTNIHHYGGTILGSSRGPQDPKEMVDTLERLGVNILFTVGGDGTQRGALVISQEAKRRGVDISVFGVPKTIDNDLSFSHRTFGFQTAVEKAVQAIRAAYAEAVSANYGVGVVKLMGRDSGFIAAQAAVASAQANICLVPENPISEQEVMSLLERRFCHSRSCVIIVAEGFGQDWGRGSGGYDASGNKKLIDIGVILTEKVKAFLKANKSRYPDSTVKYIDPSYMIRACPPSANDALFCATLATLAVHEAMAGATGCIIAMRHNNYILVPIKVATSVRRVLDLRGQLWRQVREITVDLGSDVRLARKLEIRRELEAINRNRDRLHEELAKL
#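 Luminescent ADP detection (ADP-Glo, two-step: ATP depletion then ADP-to-ATP conversion for luciferase) reported PFK activity after 45 min room-temperature reaction of 1.25 nM enzyme with 0.5 mM F6P and 0.1 mM ATP at pH 8.0.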
# Pin1 inhibitor: human Pin1 inhibition. Q13526. Pin1 FP peptide displacement, HiFluor488, 10 min. Potency, µM (highest dose often 115 µM), inactives show at the top dose activity, negative = inhibition, hits mostly inhibitors. actives 0.009% (n = 390,000); active means well fitted inhibition curve with a large enough effect in the polarisation, with a control signal flat, not every such curve was filed as active; inconclusive means small, poorly fitted or top-dose-only effect, or effect the other way, or a change in a side signal; inactive means no such curve, though single readings can be large or run the other way; the % refers to the polarisation; further: on the % scale 0 is the no-effect control and ±100 the full control effect
# Target sequence (Q13526 whole entry, looked up): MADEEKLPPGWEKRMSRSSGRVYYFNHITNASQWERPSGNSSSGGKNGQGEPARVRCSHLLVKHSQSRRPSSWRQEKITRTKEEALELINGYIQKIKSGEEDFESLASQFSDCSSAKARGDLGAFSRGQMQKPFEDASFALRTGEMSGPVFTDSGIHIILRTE
# PLK1 PBD block: blocks phosphopeptide binding to human PLK1 polo-box domain; AID 720504; Plk1 PBD binding of FITC phosphopeptide, fluorescence polarization; P53350; actives 2.8% (n = 360,000); Potency, µM, without a hit: max response, negative = inhibition, usual class: inhibitors; further: series mostly up to about 57 µM; on the % scale 0 is the no-effect control and ±100 the full control effect; nearly all actives have a fitted effect of over 65% in size
# ASM inhibitor: human S-ASM enzyme inhibition; actives 0.006% (n = 340,000); placental ASM, HMU-PC fluorogenic substrate, 60 min; P17405; Potency, µM (top dose mostly 57.5 µM), for the others: at the highest dose activity change, negative = inhibition, actives largely listed as inhibitors; AID 504937
#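 Fluorogenic HMU-PC substrate (9 uM final) is turned over by placental ASM in 60 min at 37 C after a 10 min compound preincubation. Reaction ended by alkaline stop (pH 10), with fluorescence read at 386/447 nm.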
# VDR inh: inhibitors of human vitamin D receptor | P11473 | VDR-SRC2-3 peptide fluorescence polarization, 2 h | Potency, µM, for inactives: max response, negative = inhibition, usual class: inhibitors | actives 0.93% (n = 400,000) | AID 504847; further: on the % scale 0 is the no-effect control and ±100 the full control effect
#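 Inhibition of the VDR/SRC2-3 peptide interaction is quantified by fluorescence polarization. Compounds (23 nl, pintool) incubate with the reagents for 2 hours at ambient room temperature.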
# TDP1 inh: TDP1 (human) enzyme inhibition; Q9NUW8; recombinant TDP1, AlphaScreen DNA substrate cleavage; Potency, µM (highest dose often 130 µM), for inactives: at the highest dose activity change, negative = inhibition, hits mostly inhibitors; actives 0.28% (n = 350,000); AID 485290; further: on the % scale 0 is the no-effect control and ±100 the full control effect; nearly all actives have a fitted effect of over 40% in size
#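 Signal: AlphaScreen proximity between streptavidin donor and anti-FITC acceptor beads on intact substrate. Reaction: Tdp1 1 nM, substrate 15 nM final, 5 min RT after 15 min compound preincubation.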
# * hit, by the source's call; i = inactive; ? = inconclusive; / = no result given; ! = not confirmed by another sample; [ ] = dose if it differs, or a comment. Unless noted, the call rests on the fitted dose curve; in most records, active means well fitted curve in the direction sought with a large enough effect; inconclusive means small, poorly fitted or top-dose-only effect, or another doubt; inactive means no such curve, though single readings can be large; an effect the other way counts as inactive or inconclusive. Potency means the concentration at half of the fitted maximal effect.
SMILES,Tb PFK inh,Pin1 inhibitor,PLK1 PBD block,ASM inhibitor,VDR inh,TDP1 inh
N#C/C(=C\c1cccc(Br)c1)C(=O)N1CCCCC1,3%,5%,?,-2%,50µM*,0%
CN(C)C1CCN(CCCOc2ccc(-c3ccc(C#N)cc3)cc2)C1 (stereo not drawn),/,/,/,/,-15%,14%
O=C(CSc1nc2nc(-c3cccs3)cc(C(F)(F)F)c2c(=O)[nH]1)Nc1ccc(F)c(F)c1,-4%,?,7.5µM*,266%,-5%,-4%
COc1cccc(-n2c(N)c(-c3nc4ccccc4[nH]3)sc2=S)c1,4%,1%,27µM*,-1%,4%,10%
COc1ccc(C(=O)Oc2ccc(Br)cc2C(=S)N2CCOCC2)cc1,1%,1%,-21%,-14%,25%,-1%[0.0935 µM]
CN(C)/C=C1\NC(=S)N(c2ccc(Cl)cc2)C1=O,-7%,?,27µM*,-4%,1%,/
Cc1ccccc1C(=O)N1CCC(C(=O)N2CCN(c3ncccn3)CC2)CC1,-3%,2%,-2%,3%,6%,-4%[56.1 µM]
CCOc1ccccc1-c1nnc2n1N=C(c1cc(OC)cc(OC)c1)CS2,/,-7%,/,/,/,8%
Cc1ccc(C2CC2c2n[nH]c(=S)n2-c2ccc(Cl)cc2)cc1 (stereo not drawn),1%,-3%,-7%,-19%,3%,4%
Cc1ccccc1NS(=O)(=O)c1ccc2[nH]cc(C(=O)NC(C)c3ccccc3)c(=O)c2c1 (stereo not drawn),/,26%,/,/,20%,?
CCn1nc(C(=O)OCC(=O)NC(C)C)c2ccccc2c1=O,-1%,0%,19µM*,-3%,?,5%
CC(=O)C1=C(O)C(=O)N(Cc2cccnc2)C1c1ccc(O)cc1 (stereo not drawn),-14%,-4%,27µM*,0%,-1%,-7%
C/C(O)=C(\N=Nc1cc(C)ccc1O)C(N)=O,-3%,5%,30µM*,-10%,-3%,8%
O=c1cnnc(N/N=C/c2ccccn2)[nH]1,3%,3%,21µM*,3%,?,/
C=CCSc1nnc(N2C(=O)C(O)=C(C(=O)c3ccco3)C2c2ccccc2F)s1 (stereo not drawn),-12%,?,13µM*,-5%,-23%,9%
Cc1ccc(C)c(-c2ccc(C(=O)O)o2)c1,/,/,/,/,126µM*,-6%[234 µM]
Cc1oc2cc(O)ccc2c(=O)c1-c1cnn(-c2ccccc2)c1,3%,28%,-7%,29%,1%,0%
Cc1ccccc1NS(=O)(=O)c1ccc2[nH]cc(C(=O)N3CCCCC3)c(=O)c2c1,-20%,-6%,/,/,4%,22µM*
CCc1ccc(NC(=O)N2CCOc3ccc(Cl)cc32)cc1,/,-1%,/,/,8%,4%
COc1ccc(-c2nnc(SCC(=O)Nc3c(C)cccc3C)nc2-c2ccc(OC)cc2)cc1,/,?,/,/,-13%,/
O=C(OCC(=O)N1CCCC1=O)c1cc2ccccc2o1,0%,1%,21µM*,7%,-11%,0%[56.1 µM]
Cn1nnnc1Sc1ncnc2scc(-c3ccc(N)cc3)c12,/,-1%,/,/,/,/
CSc1ccc(C(=O)C2CCCN(C(=O)c3nn(C)c(=O)c4ccccc34)C2)cc1 (stereo not drawn),8%,-7%,24µM*,2%,-11%,0%
COc1cccc(Nc2ccccc2C(=O)O)c1,0%,0%,-11%,7%,2%,0%
CCCNC(=O)OCc1cccnc1Sc1ccc(C)cc1,-2%,-5%,27µM*,0%,-5%,-5%
SMILES,Tb PFK inh,Pin1 inhibitor,PLK1 PBD block,ASM inhibitor,VDR inh,TDP1 inh
CSc1nc2c(c(=O)[nH]c(=O)n2C)n1Cc1ccccc1Cl,-2%,-6%,-14%,2%,-14%,1%
CCC(CC)c1nnc(NC(=O)CS(=O)(=O)c2ccccc2)s1,1%,0%,9.5µM*,1%,?,9%
CSc1ccc(CCNC(=O)c2ccc(-n3c(C)cc4c3CCCC4)cc2)cc1,/,0%,/,/,17%,10%
O=C1OCCC1N(C(=O)C1CC1)c1cccc(Cl)c1 (stereo not drawn),/,/,/,/,-1%,-5%
c1ccc(CNc2ncnc3nc(N4CCOCC4)[nH]c23)cc1,/,-5%,/,/,-13%,0%
O=C(Nc1nc(=O)n(C(=O)C2CC2)s1)c1ccccc1,7%,-3%,-5%,-8%,50µM*,7%
CC1(C)Cc2c(cnn2-c2ccc(F)cc2)C(NC(=O)C2=NNC(=O)CC2)C1 (stereo not drawn),-4%,-7%,3µM*,1%,?,3%
Cc1cc(N2C(=O)C(O)=C(C(=O)c3cc4ccccc4o3)C2c2ccc([N+](=O)[O-])cc2)no1 (stereo not drawn),-7%,-11%,38µM*,6%,-5%,8%
Cc1ccc(S(=O)(=O)Nc2cccnc2)cc1,-5%,?,21µM*,-2%,?,2%
O=C(Nc1ccnc(=O)[nH]1)c1sc2ccccc2c1Cl,-2%,-4%,27µM*,9%,-15%,/
COc1ccc(NC(=O)CSc2nnnn2-c2ccccc2F)cc1,1%,-7%,-17%,6%,-5%,/
Cc1cccc(NC(=O)CNC(=O)CSc2ncccn2)c1C,-2%,-9%,4%,3%,-18%,2%
CCc1nn2c(=O)cc(COC(=O)c3cccc(NC(=O)c4ccccc4C)c3)nc2s1,/,7%,/,/,10%,1%
CC(NC(=O)COC(=O)Cc1ccc(Cl)cc1)c1ccccc1 (stereo not drawn),-1%,1%,-11%,-3%,-11%,-1%
CC1=C([N+](=O)[O-])C(c2ccc3c(c2)OCO3)N(C)C(=O)N1C (stereo not drawn),0%,-5%,8.4µM*,2%,?,/
Cc1ccc(/C=C/C(=O)Nc2sc(C)c(C)c2C(=O)OC(C)C)o1,-2%,11%,-4%,17%,-20%,6%
CCOC(=O)C(C)Sc1ccc2nnc(-c3ccc(OCC)cc3)n2n1 (stereo not drawn),/,?,/,/,-2%,2%
Cc1nc2c(C)cccc2cc1C(=O)N/N=C/c1ccc(C(=O)O)cc1,-3%,2%,30µM*,3%,-7%,-3%
CCCCC/C=C\C/C=C\C/C=C\C/C=C\CCCCCC(=O)O,/,/,/,/,-1%,7%
CCN(CC)CCC(=O)N1c2ccccc2Sc2ccc(Cl)cc21,-12%,-1%,3%,4%,50µM*!,4%
